We go through 14 molecules from PubChem BioAssay (NCI).

This is part of a sample that, as a whole, favours compounds with a hit. Of some 83,000 tested, about 20% had one in any assay.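 Method: cells in 96-well plates; compound added at one concentration; 48 h incubation; percent growth measured; values under 10 scored active.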 A number with no mark means an inactive call. Active and inactive are the calls of the source.

Some test systems named below: DU-145 prostate; K-562 leukemia; MALME-3M melanoma; MDA-MB-231 breast; RXF 393 renal; SF-268 CNS; SF-295 CNS; SF-539 CNS; UACC-257 melanoma; M14 melanoma.
Experiment in all cases: NCI-60 one-dose screen, 48 h (100 = growth as untreated, 0 = no growth, -100 = all killed)
Holding throughout (details): 10 µM unless noted

Regarding `COP(=O)(OC)/C(=N\NS(=O)(=O)c1ccc(C)cc1)c1ccccc1`, the growth was 106% in the test on DU-145 prostate; 120% in the test on K-562 leukemia; 104% in the test with MALME-3M melanoma; 119% in the test on MDA-MB-231 breast; 76.6% in the test with RXF 393 renal; 119% in the test with SF-268 CNS. For the same molecule, the growth in the test on SF-295 CNS is 117%; in the test on SF-539 CNS, 95%; in the test with UACC-257 melanoma it was 112%; in the test with M14 melanoma, 93.3%.
With `COc1cc(Cn2cc3c(c2)-c2oncc2CC3)cc(OC)c1OC`, the growth in the test with DU-145 prostate is -11% (active); in the test on K-562 leukemia, 12%; with MALME-3M melanoma, 56.5%; in the test on MDA-MB-231 breast, 28.9%; with RXF 393 renal, 46.1%; with SF-268 CNS, 18.4%. Also, the growth with SF-295 CNS is -3.52% (active); with UACC-257 melanoma, 81.2%; in the test on M14 melanoma, 10.7%.
Regarding `COc1ccc(C(=O)n2nc(/C=C/c3ccc(O)c(OC)c3)cc2/C=C/c2ccc(O)c(OC)c2)cc1`, the growth in the test with DU-145 prostate is 16.6%; in the test on K-562 leukemia, -6.97% (active); in the test on MALME-3M melanoma, 3.93% (active); in the test with MDA-MB-231 breast, 12.5%; in the test with RXF 393 renal, -54.8% (active); with SF-268 CNS, 6.45% (active). The growth in the test with SF-295 CNS was 6.61% (active); with SF-539 CNS, -24.4% (active); with UACC-257 melanoma it was 0.119% (active); with M14 melanoma, -15.1% (active).
With `O=C(NNC(=O)N1c2ccccc2C=Cc2ccccc21)c1ccc2ccccc2c1`, the growth with DU-145 prostate is 95.5%; in the test with K-562 leukemia it was 87.2%; in the test on MALME-3M melanoma it was 95.6%; with MDA-MB-231 breast, 94.2%; with RXF 393 renal, 103%; in the test with SF-268 CNS it was 91.4%. Further, the growth with SF-295 CNS is 93.5%; in the test with SF-539 CNS it was 92.2%; in the test on UACC-257 melanoma it was 103%; in the test on M14 melanoma it was 101%.
For `O=C([O][Sn]([O]C(=O)c1ccccn1)([c]1ccccc1)[c]1ccccc1)c1ccccn1`, the growth with DU-145 prostate is 92.3%; with K-562 leukemia it was 24%; with MALME-3M melanoma, 86.4%; with MDA-MB-231 breast, 87.4%; with RXF 393 renal, 41.7%; in the test on SF-268 CNS, 83.5%. In addition, the growth with SF-295 CNS is 127%; in the test on SF-539 CNS, 97.4%; in the test with UACC-257 melanoma it was 73.9%; in the test with M14 melanoma, 85.8%.
`CCOC(=O)CN1/C(=N/c2sc3c(c2C(=O)OCC)CCN(C(=O)OCC)C3)SC(=O)/C1=C\C(=O)OC`: the growth in the test with DU-145 prostate is 104%; in the test on K-562 leukemia it was 64.2%; in the test with MALME-3M melanoma it was 101%; with MDA-MB-231 breast, 89.2%; in the test on RXF 393 renal, 90.9%; in the test on SF-268 CNS, 90.8%. Besides, the growth with SF-295 CNS was 98%; with SF-539 CNS it was 93.9%; in the test on UACC-257 melanoma it was 92.8%; in the test on M14 melanoma, 95%.
For the molecule `C=C1C(=O)O[C@H]2[C@H]1CC/C(Cn1cc(-c3cccc(Cl)c3)nn1)=C\CC[C@@]1(C)O[C@@H]21`, the growth is -99.4% (active) in the test with DU-145 prostate; 0.665% (active) in the test on K-562 leukemia; -77.3% (active) with MALME-3M melanoma; -54.1% (active) with MDA-MB-231 breast; -88.4% (active) in the test with RXF 393 renal; -47.9% (active) in the test on SF-268 CNS. Moreover, the growth in the test with SF-295 CNS is 72.4%; in the test on SF-539 CNS, -76.7% (active); in the test with M14 melanoma, -56.4% (active).
As for `COc1ccc(-n2c(-c3ccccc3)c(-c3ccccc3)c3c(SCC(=O)N/N=C/c4ccc(Cl)cc4)ncnc32)cc1`, the growth with DU-145 prostate was 95.4%; in the test with K-562 leukemia it was 80.7%; with MALME-3M melanoma it was 107%; in the test on MDA-MB-231 breast, 82.1%; in the test on RXF 393 renal, 97.3%; in the test with SF-268 CNS, 88.5%. Besides, the growth in the test on SF-295 CNS is 92.9%; in the test on SF-539 CNS it was 93.8%; with UACC-257 melanoma, 95.1%; in the test on M14 melanoma, 99.5%.
With `Cc1ccc(S(=O)(=O)c2nc(-c3ccccc3)oc2S(C)(=O)=O)cc1`, the growth is 30.4% with DU-145 prostate; 2.49% (active) in the test with K-562 leukemia; -77.8% (active) with MALME-3M melanoma; 13.6% in the test with MDA-MB-231 breast; 10.4% in the test on RXF 393 renal; 68.6% with SF-268 CNS. The growth with SF-295 CNS is 89.4%; with SF-539 CNS, -23.1% (active); with UACC-257 melanoma, 74.8%; in the test on M14 melanoma, 17.8%.
In the case of `COc1ccc(/C=C/c2c(C(C)=O)c(C)nc3ccccc23)cc1`, the growth is 97.7% with DU-145 prostate; 52.4% in the test on K-562 leukemia; 101% in the test on MALME-3M melanoma; 82.8% in the test with MDA-MB-231 breast; 86.6% in the test on RXF 393 renal; 97.5% in the test with SF-268 CNS. The results for the growth in the test with SF-295 CNS, with UACC-257 melanoma and in the test on M14 melanoma were 85.3%, 64.7% and 99.2%, respectively.
For `CC(C)OC(=O)N1CCOCC1`, the growth with DU-145 prostate is 104%; with K-562 leukemia, 123%; with MALME-3M melanoma, 94.7%; in the test on MDA-MB-231 breast, 90.8%; in the test with RXF 393 renal it was 116%; in the test on SF-268 CNS, 99.7%. The figures for the growth in the test on SF-295 CNS, in the test with UACC-257 melanoma and in the test on M14 melanoma were 113%, 97.1% and 103%, respectively.
For the molecule `CN1CCN(CCCOc2ccc3nc(Nc4ccc(Cl)c(C(F)(F)F)c4)ccc3c2)CC1`, the growth was 54.1% with DU-145 prostate; -28.2% (active) with K-562 leukemia; 55.9% in the test on MALME-3M melanoma; -12.9% (active) with MDA-MB-231 breast; 58.8% with RXF 393 renal; 59.7% in the test with SF-268 CNS. Also, the values for the growth in the test with SF-295 CNS, in the test with SF-539 CNS and in the test on M14 melanoma were 56%, 47% and -11.6% (active), respectively.
Regarding `COc1cc(NC(N)=NCCC(C)(C)c2ccc(C(F)(F)F)cc2)ncc1C#N`, the growth in the test on DU-145 prostate was 39.6%; in the test with K-562 leukemia, -18.1% (active); in the test on MALME-3M melanoma, -77.9% (active); with MDA-MB-231 breast it was 26%; in the test on RXF 393 renal it was 33.4%; in the test on SF-268 CNS, 44.1%. The growth in the test with SF-295 CNS is 25.9%; with SF-539 CNS it was 61.1%; with UACC-257 melanoma, -0.602% (active); in the test on M14 melanoma, -73.7% (active).
Take `CC1CN(c2oc(-c3ccccc3)nc2C#N)CC(C)O1` (stereo not given): the growth with DU-145 prostate is 99.7%; in the test on K-562 leukemia it was 97.6%; in the test with MALME-3M melanoma, 102%; in the test with MDA-MB-231 breast, 101%; in the test on RXF 393 renal it was 104%; in the test with SF-268 CNS, 98.2%. Besides, the growth was 99.1% in the test with SF-295 CNS, 98.6% in the test on SF-539 CNS, 103% with UACC-257 melanoma and 99.3% in the test on M14 melanoma.
